In the library only some 2.5% were active in any assay of this set; here they are far more common.
UBC9 SUMO inh – inhibitors of in vitro SUMOylation cascade, primary screen, biochemical, HTRF, uHTS; HTRF SUMOylation assay, SAE1/SAE2 + UBC9; inhibition, % at 35 µM; 290,000 tested, 0.36% active; in the data active = inhibition above about 50%, passing the limit was not always enough
Target sequence (P63279 whole entry, looked up): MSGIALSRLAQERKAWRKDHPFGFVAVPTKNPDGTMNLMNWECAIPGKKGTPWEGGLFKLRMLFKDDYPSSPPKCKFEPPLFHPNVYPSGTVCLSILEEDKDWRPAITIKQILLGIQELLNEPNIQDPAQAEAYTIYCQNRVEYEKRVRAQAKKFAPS
HDAC3 inh – HDAC3 deacetylase inhibitors, primary screen, biochemical, fluorescence, cell-free homogeneous | recombinant HDAC3, fluorogenic peptide/trypsin coupled | inhibition, % at 8.3 µM | 320,000 tested, 0.15% active | AID 2718, 2010; in the data active = inhibition above about 26%, passing the limit was not always enough
PfM18AAP inh-1 – PfM18AAP inhibitors, malaria aminopeptidase, primary screen, biochemical, QFRET, recombinant enzyme | AID 1822, 2009 | H-Glu-NHMec fluorogenic cleavage | inhibition, % at 7.35 µM | M18 aspartyl aminopeptidase (Plasmodium falciparum 3D7) | 290,000 tested, 1.2% active;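 active = inhibition above the campaign mean inhibition over all tested compounds plus 3 SD, cut at about 28% in these data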
p97 ATPase inh – inhibitors of human p97 ATPase, primary screen, biochemical. recombinant p97 ATPase, Kinase-Glo ATP luminescence, 3 h. inhibition, % at 8 µM. 220,000 tested, 0.42% active. AID 1481, 2009; in the data active = inhibition above about 15%
G6PDH CS – L. mesenteroides G6PDH inhibitors, counter-screen for G6PDH-coupled screening assays, biochemical, Leuconostoc mesenteroides enzyme; glucose-6-phosphate dehydrogenase [Leuconostoc mesenteroides]; Purified L. mesenteroides G6PDH, diaphorase/resazurin coupled fluorescence, 45 min; inhibition, % at 5 µM; 200,000 tested, 0.12% active; AID 1020, 2008; in the data active = inhibition above about 50%
PHOSPHO1 inh – PubChem AID 1565 | recombinant PHOSPHO1, absorbance phosphatase assay | inhibition, % at 13.3 µM | 290,000 tested, 1.1% active; in the data active = inhibition above about 60%
PfM18AAP inh-2 – PfM18AAP inhibitors, malaria aminopeptidase, confirmation, biochemical, QFRET, recombinant enzyme, triplicate. shares compounds with PfM18AAP inh-1. H-Glu-NHMec fluorogenic cleavage. inhibition, % at 7.35 µM. 2,400 tested, 28% active;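 active = mean inhibition over replicate wells above the hit cutoff set for the earlier primary screen, cut at about 29% in these data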
CTSL1 counter – cathepsin L1 inhibitors, retest, confirmation, counter-screen for PFM18AAP inhibitor project, biochemical, QFRET, triplicate; shares compounds with PfM18AAP inh-1; 2,400 tested, under 10 active; purified cathepsin L1, Z-Leu-Arg-MCA fluorescence; inhibition, % at 5.96 µM; AID 2178, 2009;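 active = average inhibition across replicates above the hit cutoff set in the earlier primary screen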
Target sequence (P07711 whole entry, looked up): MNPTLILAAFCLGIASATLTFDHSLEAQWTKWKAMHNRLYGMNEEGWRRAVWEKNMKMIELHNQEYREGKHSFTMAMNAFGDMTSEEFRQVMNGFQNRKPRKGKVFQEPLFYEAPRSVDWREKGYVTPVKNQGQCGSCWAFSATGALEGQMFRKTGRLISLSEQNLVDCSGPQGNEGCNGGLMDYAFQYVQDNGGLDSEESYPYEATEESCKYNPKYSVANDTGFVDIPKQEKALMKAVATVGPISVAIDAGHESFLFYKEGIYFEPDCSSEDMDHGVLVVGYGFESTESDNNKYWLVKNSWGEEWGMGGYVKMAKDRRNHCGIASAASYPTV
Of the large screens only hits and unclear results are named; the others gave an inactive call (follow-up assays come after a bar, where shown).

CC(NC(=O)Cc1ccccc1)c1ccccc1 (centres undefined)	none (no result: p97 ATPase inh, G6PDH CS)
COCCCNc1nc2c([nH]1)c(=O)[nH]c(=O)n2C	none
CCC(C)c1ccc(O)c(N)c1 (centres undefined)	PfM18AAP inh-1 64 | PfM18AAP inh-2 69 | CTSL1 counter inactive
COc1cc(/C=N/Nc2ccc(S(N)(=O)=O)cc2[N+](=O)[O-])cc(OC)c1O	PfM18AAP inh-1 45 (no result: G6PDH CS) | PfM18AAP inh-2 inactive | CTSL1 counter inactive
S=c1[nH]nc(Cn2nnc3ccccc32)n1-c1ccc(Cl)cc1	PfM18AAP inh-1 39 | PfM18AAP inh-2 inactive | CTSL1 counter inactive
CCn1cc(CN2CCc3c([nH]c4ccccc34)C2c2cccc(OC)c2OC)c(C)n1 (centres undefined)	HDAC3 inh inconclusive
COC(=O)COc1ccc(C)cc1-n1nc2ccccc2n1	PfM18AAP inh-1 38 | PfM18AAP inh-2 inactive | CTSL1 counter inactive
CCOC(=O)c1c(NC(=O)C2CCCO2)sc(C)c1C (centres undefined)	none
COC(=O)c1cccc(Nc2ncnc3ccc(C)cc23)c1	none
OC1CCCCC1	none (no result: UBC9 SUMO inh, PfM18AAP inh-1, p97 ATPase inh, G6PDH CS, PHOSPHO1 inh)
CC(=O)OCCCNc1cc(SCc2ccco2)c2nonc2c1[N+](=O)[O-]	none
Cc1cc(C)c2c(=O)n(CC(=O)Nc3cccc(Cl)c3C)sc2n1	PfM18AAP inh-1 63 (no result: G6PDH CS) | PfM18AAP inh-2 41 | CTSL1 counter inactive
N/C(=N\N=C\c1ccc(O)c(O)c1)c1nonc1N	PfM18AAP inh-1 43 (no result: G6PDH CS) | PfM18AAP inh-2 inactive | CTSL1 counter inactive
Cc1nn(CC(C)C(=O)N2CCN(S(=O)(=O)c3ccc(Cl)cc3)CC2)c(C)c1C (centres undefined)	none (no result: p97 ATPase inh, G6PDH CS)
N#C/C(=C\c1cc(O)c(O)c(O)c1)C(N)=O	PfM18AAP inh-1 60 (no result: G6PDH CS) | PfM18AAP inh-2 inactive | CTSL1 counter inactive
Cc1cc(C)c2c(=O)n(CC(=O)Nc3ccc(Br)c(C)c3)sc2n1	PfM18AAP inh-1 60 (no result: G6PDH CS) | PfM18AAP inh-2 41 | CTSL1 counter inactive
CC(=O)OC(C)=O	none (no result: UBC9 SUMO inh, PfM18AAP inh-1, p97 ATPase inh, G6PDH CS, PHOSPHO1 inh)
OCCC1CN(Cc2nc(-c3ccccc3)cs2)CCN1Cc1ccc(F)cc1 (centres undefined)	none
CCN(CC)c1ccc(-n2c(O)c(C=C3N=c4ccccc4=N3)sc2=S)cc1	none
O=c1c2cn[nH]c2[nH]c(=S)n1-c1cccc2ccccc12	PfM18AAP inh-1 51 | PfM18AAP inh-2 inactive | CTSL1 counter inactive
COc1ccc(-c2nnc(SCc3ccc(C(=O)O)cc3)n2N)cc1	none (no result: G6PDH CS)
Cc1ccc(-c2csc(NC(=O)c3ccc(F)cc3)c2C(=O)O)cc1	none (no result: p97 ATPase inh, G6PDH CS)
Clc1cnc(N/N=C/c2ccco2)c(Cl)c1	PfM18AAP inh-1 47 | PfM18AAP inh-2 inactive | CTSL1 counter inactive
CCOc1ccc(S(=O)(=O)N(CC)CC(=O)N2CCOCC2)cc1C	none (no result: p97 ATPase inh, G6PDH CS)
CC(CC(=O)O)Nc1ccccc1O (centres undefined)	PfM18AAP inh-1 38 | PfM18AAP inh-2 inactive | CTSL1 counter inactive
COCCn1c(CN2CCN(C(=O)c3ccco3)CC2)nc2c1c(=O)n(C)c(=O)n2C	none (no result: p97 ATPase inh, G6PDH CS)
C=CCn1c(-c2sc3nc(C)cc(C)c3c2N)n[nH]c1=S	PfM18AAP inh-1 43 (no result: G6PDH CS) | PfM18AAP inh-2 inactive | CTSL1 counter inactive
O=C(Cn1ncc(Cl)c(Cl)c1=O)Nc1ccc2c(c1)OCO2	none (no result: UBC9 SUMO inh, PfM18AAP inh-1, p97 ATPase inh, G6PDH CS, PHOSPHO1 inh)
Cc1ccc(C(CC(=O)NCCCN(C)C)c2ccc(OC(C)C)cc2)cc1 (centres undefined)	none (no result: G6PDH CS)
CC(=O)Oc1ccc2c(=O)c(Oc3ccccc3)coc2c1OC(C)=O	PfM18AAP inh-1 33 | PfM18AAP inh-2 inactive | CTSL1 counter inactive
O=C(CN1CCc2cc3c(cc2C1)OCCCO3)Nc1cccc([N+](=O)[O-])c1	PfM18AAP inh-1 35 (no result: p97 ATPase inh, G6PDH CS) | PfM18AAP inh-2 inactive | CTSL1 counter inactive

Screening data from PubChem.
